Hit rate of the full screen: of about 330,000 compounds, about 4,100 (1.2%) were called active. The list comes from a sample in which actives are over-represented; it also holds similar structures and randomly drawn compounds. A number with no mark means an inactive call. No stated cut-off is given here; in the data, active means inhibition above about 50%; inactive means the rest.
Molecular target: Sentrin-specific protease 8 (Homo sapiens) (UniProt Q96LD8)
Test: blockers of human SENP8 peptidase activity – biochemical, luminescence, primary screen (AID 2540)
Details: purified SENP8, Z-RLRGG-aminoluciferin cleavage, at 10 µM, active compounds read high

Chain of Sentrin-specific protease 8 (Homo sapiens) (Q96LD8 whole entry, looked up): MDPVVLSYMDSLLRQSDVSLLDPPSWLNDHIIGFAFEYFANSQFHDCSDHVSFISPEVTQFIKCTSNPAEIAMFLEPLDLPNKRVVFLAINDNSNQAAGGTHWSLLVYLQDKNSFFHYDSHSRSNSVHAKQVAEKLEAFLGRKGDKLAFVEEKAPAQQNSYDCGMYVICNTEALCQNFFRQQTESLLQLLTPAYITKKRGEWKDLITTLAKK

Point of comparison: CN(CCOc1ccccc1)Cc1nc2cc(Cl)ccc2c(=O)[nH]1, inhibition 0.32%. Against it:
- Cc1ccsc1C1C(C#N)=C(N)OC2=C1C(=O)CC(C)C2 (stereo unspecified) — lower, -10.3%
- Cc1ccc(S(=O)(=O)N2CCCCC2)cc1NC(=O)c1cccnc1 — lower, -12.3%
- CC1(C)C/C(=N/Nc2ccc([N+](=O)[O-])cc2[N+](=O)[O-])C(C)(C)O1 — lower, -5.03%
- CCCCn1c(N)c(N(CC(C)C)C(=O)CN(C)S(=O)(=O)c2ccc(F)cc2)c(=O)[nH]c1=O — higher, 2.26%
- COC(=O)C1=C(C(=O)OC)C2(OC1c1ccc(Br)cc1)C(=O)c1ccccc1C2=O (stereo unspecified) — lower, -0.809%
- CN(Cc1c(F)cccc1Cl)C(=O)CNC(=O)c1ccc2c(c1)OCO2 — lower, -2.64%
- N#CCCN(C(=O)COC(=O)c1ccc2c(c1)OCCO2)c1ccccc1 — higher, 10%
- N#Cc1ccccc1NC(=O)c1ccc2c(c1)OCO2 — higher, 0.633%
- COCc1nnc(NC(=O)c2ccc3c(c2)OCO3)s1 — higher, 0.871%
- COc1ccc(C(=O)Nc2ccc3nc(N4CCCCC4)cc(C)c3c2)cc1OC — higher, 1.68%
- O=C(COC(=O)c1ccc2c(c1)OCCO2)NCc1ccccc1Cl — lower, -14.4%
- COc1cc(C(=O)NCC2(c3ccccc3)CCCC2)ccc1OC(C)C — higher, 1.28%
- Cc1ccc2sc(NNC(=O)c3ccc4c(c3)OCCO4)nc2c1C — lower, -5.8%
- O=C(Nc1cc(Cl)ccc1N1CCOCC1)c1ccc(N2CCCC2=O)cc1 — higher, 6.24%
- CC(CNc1ccc([N+](=O)[O-])c2cccnc12)Nc1c([N+](=O)[O-])cc(C(F)(F)F)cc1[N+](=O)[O-] (stereo unspecified) — lower, -1.48%
- CCN(CC)CCOc1ccc2c(c1)C(=NNC(=O)c1ccccn1)c1cc(OCCN(CC)CC)ccc1-2 — lower, -1.52%
- N#Cc1ccc(OCC(=O)NC(=O)NC2CCS(=O)(=O)C2)cc1 (stereo unspecified) — higher, 0.761%
- COc1cc(/C=C/C(=O)O)cc(S(=O)(=O)Nc2ccccc2C(=O)NCCc2ccccc2)c1OC — higher, 0.693%
- Cc1cc(C)c(C#N)c(SCS(=O)c2ccc(C(C)(C)C)cc2)n1 (stereo unspecified) — lower, -4.22%
- CN1CC(c2ccccc2)C2(COc3ccccc3C2=O)C12C(=O)Nc1ccccc12 (stereo unspecified) — higher, 0.36%
- CC(=O)c1ccccc1NC(=O)CC1(CC(=O)O)CCCCC1 — higher, 1.06%
- Clc1ccc(CSc2nnc([C@@H]3CCCN3)o2)cc1 — lower, -0.161%
- CC(C)[C@@H]1NC(=O)c2cc([N+](=O)[O-])cc(I)c2NCCC[C@@H](C(=O)NC(CC(=O)O)C(N)=O)NC(=O)[C@H](CO)NC1=O (stereo partly specified) — higher, 3.05%
- O=C(NCCOc1ccccc1F)Nc1ccc(Br)cc1 — lower, -3.32%
- Cc1cc(C)nc(NC(=O)c2cccc([N+](=O)[O-])c2)c1 — lower, -2.37%
- CC(C)C(=O)Nc1cccc(C(=O)Nc2ccc3c(c2)OCO3)c1 — higher, 1.49%
- COc1cc(NC(=O)c2ccc3c(c2)OCO3)ccc1NC(=O)c1cccs1 — lower, -17.4%
- CC(C)(C)SCCNC(=O)c1cccc([N+](=O)[O-])c1 — lower, -0.846%
- CCN(c1ccccc1)S(=O)(=O)c1cc2c(cc1C)n(C)c(=O)c(=O)n2C — lower, -13.5%
- CCN1CCN(c2cc3nc(C)n(Cc4ccccc4)c(=O)c3cc2NC(=O)c2ccccc2F)CC1 — lower, -6.48%
- COc1ccc(C)cc1NC(=O)CSc1nnc2ccc(-c3ccccn3)nn12 — higher, 4.77%
- Brc1ccccc1CN1CCC(Cc2ccccc2)CC1 — higher, 3.24%
- COc1ccc(-n2nnnc2CNC(=O)c2ccc3ccccc3c2)cc1 — lower, -10.6%
- COc1ccc(C2=NN(c3nc4ccccc4s3)C(=O)C2)cc1 — higher, 10.1%
- N#Cc1c(N)sc2c1CCN(C(=O)OCc1ccccc1)C2 — higher, 2.15%
- COc1ccc(SCCN2CCN(CC(C)C)CCC2=O)cc1 — higher, 5.29%
- O=C(NCCCN1CCCC1=O)C(=O)NCC1OCCN1S(=O)(=O)c1ccc(Br)cc1 (stereo unspecified) — lower, -0.009%
- O=C(O)/C=C/c1ccc2c(c1)OCCO2 — higher, 1.06%
- CN(C)c1ccc(/C=C/C(=O)c2ccc(O)cc2)cc1[N+](=O)[O-] — lower, -28.3%
- CNS(=O)(=O)c1ccc(NC(=O)Nc2ccc3c(c2)OCO3)cc1 — lower, -9.35%
- CN1CCN(c2ncc3c(n2)CC(c2ccccc2F)CC3=O)CC1 (stereo unspecified) — lower, -5.2%
- Cc1cccc(Nc2ccccc2C(=O)NCc2ccco2)c1C — lower, -4.58%
- O=C(CCNC(=O)c1ccccc1Cl)NCc1ccco1 — lower, -2.13%
- CCOc1ccc(NC(=O)C/C(C)=N/NC(=O)Cc2cccs2)cc1 — lower, -7.21%
- CC(C)[C@H](NC(=O)N1CCn2c1nc1ccccc12)C(=O)NC1CC1 — lower, -8.07%
- CSCCC(NC(=O)COc1ccccc1)C(=O)OCCOc1ccc(Br)cc1 (stereo unspecified) — lower, -20.5%
- CCC(C)(C)NC(=O)C(c1ccc(O)cc1)N(Cc1ccco1)C(=O)CCC(=O)Nc1ccccn1 (stereo unspecified) — lower, -6.41%
- Cc1cc(C(=O)N/N=C\C(Br)=C\c2ccccc2)c(C)o1 — higher, 38.8%
- O=C(NN=Cc1ccc(N2CCOCC2)cc1)c1cc2ccccc2cc1O — lower, -1.63%
- COc1ccc(C/C(C)=N/NC(=O)c2cc(C)oc2C)cc1 — lower, -5.88%
- Cc1ccccc1N/N=C/c1ccc(N2CCOCC2)cc1 — lower, -7.47%
- CCCOc1ccc(C2=CSC3=NCCN23)cc1Cl — lower, -25.9%
- CCN(C(=O)CSc1nnc(-c2ccncc2)o1)c1ccccc1 — lower, -5.88%
- COc1ccc(CNc2c(CO)cnc3c2cnn3C)cc1 — higher, 3.66%
- CC(=O)c1cc2c(cc1NC(=O)CN1CCCCCC1)OCO2 — higher, 6.92%
- COCCN(C(=O)CSCc1ccc(C)cc1)c1c(N)n(CC(C)C)c(=O)[nH]c1=O — lower, -1.3%
- CCCCCC(=O)N1CCN(S(=O)(=O)c2ccc3c(c2)OCCCO3)CC1 — lower, 0.168%
- O=C(N/N=C/c1ccc([N+](=O)[O-])cc1)C(=O)N1CCCC1 — lower, -9.06%
- Cc1ccc(NC(=O)c2sccc2C)cc1[N+](=O)[O-] — higher, 3.23%
- COCC(C)n1c(C)cc(C(=O)COc2ccc(C)nc2[N+](=O)[O-])c1C (stereo unspecified) — higher, 4.55%
- C#Cc1ccc([C@@H]2C=C(C(=O)O)O[C@H](OCCCCO)C2)cc1 — lower, -9.34%
- CCC(C)NC(=O)/C=C/c1ccc(S(=O)(=O)NCc2ccco2)cc1 (stereo unspecified) — lower, -7.51%
- CC1(C)C2CC=C(/C=N/NC(=O)c3ccc(Cl)cc3)C1C2 (stereo unspecified) — lower, -0.62%
- CCN1CCN(c2nc(Nc3cccc(F)c3)nc(N)c2[N+](=O)[O-])CC1 — lower, -4.79%
- COc1cccc(Nc2nc(N)c([N+](=O)[O-])c(NCc3ccco3)n2)c1 — lower, -2.27%
- Cc1cc(C)c(NC(=S)N2CCCC2C(=O)O)c(C)c1 (stereo unspecified) — lower, -2.97%
- CC(=O)c1cccc(NC(=O)c2cc(C)nn2-c2ccccc2)c1 — lower, -2.45%
- N#Cc1ccc(S(=O)(=O)NCC(=O)OCC(=O)NCCc2ccccc2)cc1 — higher, 2.9%
- CCC1C/C(=C/c2cccs2)C(=O)/C(=C/c2cccs2)C1 (stereo unspecified) — lower, -8.62%
- O=S(=O)(c1cccs1)N1CCc2ccccc2C1 — lower, -2.48%
- O=C1/C(=C/c2cccs2)SC(=S)N1C1CCS(=O)(=O)C1 (stereo unspecified) — higher, 10.2%
- COc1ccc(/C=C2\CCc3ccccc3C2=O)c(OC)c1OC — lower, -6.3%
- CC(C)(C)C(=O)CSc1ccc(S(=O)(=O)N2CCCC2)cn1 — lower, 0.226%
- CC(=O)N1CCC(C(=O)OCc2ccc(Cl)cc2)(c2ccccc2)CC1 — lower, -16%
- Cc1ccc(CNC(=O)CCNS(=O)(=O)c2ccc(Br)s2)cc1 — lower, -3.11%
- CCCn1c(SCC(=O)c2ccc3c(c2)OCCO3)nnc1C(C)C — higher, 1.93%
- O=C(O)c1ccc(/C=N/Nc2nc(N3CCCCC3)nc(N3CCCCC3)n2)cc1 — lower, -10.8%
- Cc1ccc2cc(/C=N/Nc3ccc(C(=O)O)cc3)c(Cl)nc2c1 — lower, -3.31%

For O=C(Nc1ccccc1F)c1ccc2c(c1)OCO2, the inhibition was 65.2% (active).
For COc1ccc(C(=O)Nc2ccc(C3(C#N)CCCC3)cc2)cc1OC, the inhibition was 92.8% (active).
O=C(Nc1nc2ccccc2s1)c1ccc2c(c1)OCO2 was tested, and the inhibition was 94.1% (active).
O=C(OCc1ccccc1F)c1ccc2c(c1)OCCO2 was tested, and the inhibition was 80.2% (active).
In the case of O=C(Nc1ccc(C2CC2(Cl)Cl)cc1)c1cccc([N+](=O)[O-])c1 (stereo unspecified), the inhibition is reported as 50.5% (active).
For COc1ccc(C(=O)Nc2ccc3c(c2)OCO3)cc1OC, the inhibition was 77.5% (active).
With COc1ccc(-n2nnnc2-c2nc3ccccc3s2)cc1 the inhibition was 50.3% (active).
O=C(/C=C/c1ccc2c(c1)OCCO2)c1ccc(O)cc1 was tested, and the inhibition was 76.9% (active).
For O=C(Nc1ccccc1)Nc1ccccc1C(=O)NCc1ccco1, the inhibition was 65.9% (active).
Cc1cc(C(=O)N/N=C/c2ccc(N3CCOCC3)cc2)c(C)o1 was tested, and the inhibition was 84.5% (active).
In the case of CC(=C/c1ccccc1)/C=N/NC(=O)c1cc(C)oc1C, the inhibition is reported as 73.3% (active).
For Cc1ccsc1C(=O)N/N=C/c1ccc([N+](=O)[O-])cc1, the inhibition was 73.3% (active).
CNc1nc(Nc2ccc(C)c(Cl)c2)nc(N)c1[N+](=O)[O-] was tested, and the inhibition was 96.8% (active).
O=C1/C(=C/c2cccs2)CCc2ccccc21 was tested, and the inhibition was 96.5% (active).
With O=C1/C(=C/c2cccs2)CCC1C1CCCC1 (stereo unspecified) the inhibition was 80.6% (active).
Oc1c(C=Nc2cccc3nsnc23)ccc2ccccc12 was tested, and the inhibition was 75.8% (active).
O=C(O)c1ccc(N/N=C/c2ccc3ncccc3c2)cc1 was tested, and the inhibition was 97.1% (active).
